For 14 compounds, growth results are on record in PubChem BioAssay (NCI).

This is part of a sample that, as a whole, favours compounds with a hit. Of some 83,000 tested, about 20% had one in any assay.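 96-well plates, one dose, 48 hours. Percent growth reported; active if below 10.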 Values without a mark were called inactive. The source made the active and inactive calls.

Common to all, as to experiment: NCI-60 one-dose screen, 48 h (100 = growth as untreated, 0 = no growth, -100 = all killed)
Details in all cases: 10 µM unless noted

The subject of assay [1] is SK-MEL-2 melanoma.
In assay [2] the test system is EKVX NSCLC.
The subject of assay [3] is SN12C renal.
For assay [4], the system named is UO-31 renal.
The test system of assay [5] is TK-10 renal.
Assay [6] has as its system ACHN renal.
In assay [7] the test system is CAKI-1 renal.
Assay [8] concerns A498 renal.
In assay [9] the test system is MOLT-4 leukemia.
Assay [10] has as its system CCRF-CEM leukemia.

In the case of `CCOC(=O)c1cc(C(=O)c2cc(OC)c(OC)c(OC)c2)n2ncccc12`, the growth was 57.7% in [1]; 37.6% in assay [2]; 53.6% in assay [3]; 39.8% in assay [4]; 54% in assay [5]; 51.6% in assay [6]. For the same compound, the results for the growth in assay [7], in [8] and in assay [9] were 38.1%, -5.24% (active) and 18.5%, respectively.
Take `COc1cc(-c2nccc3[nH]c(-c4ccc5cc[nH]c5c4)nc23)cc(OC)c1OC`: the growth in [1] was 15.2%; in assay [2] it was 30.9%; in assay [3] it was 30.9%; in assay [4], 13.6%; in assay [5], 10.7%; in [6] it was 2.78% (active). For the same compound, the growth was 29.7% in assay [7], -2.61% (active) in [8] and 18.5% in assay [9].
As for `N#CC(C#N)N=Nc1ccc(Br)cc1`, the growth is 82.1% in assay [1]; 55.9% in [2]; 21.3% in assay [3]; 2.16% (active) in assay [4]; 36.5% in [5]; 16.6% in assay [6]. The growth in [7] was 6.33% (active); in assay [8] it was 100%; in [9], 31.8%.
Regarding `c1ccc(-c2oc(-c3ccccc3)c(CN3CCCCC3)c2CN2CCCCC2)cc1`, the growth in [1] is 48.4%; in [2], 41%; in assay [3], 31.2%; in [4], 18.5%; in [5] it was 42.2%; in assay [6], 44.9%. In addition, the growth is 38.1% in [7], 17.5% in assay [8] and 15.2% in [9].
Consider `CCCCCCCCCCC(CN(CC)CC)C(O)c1ccccc1` (stereo unspecified), for which the growth is 65.8% in [1]; 41.8% in assay [2]; 57.1% in assay [3]; 24.4% in [4]; 45.3% in assay [5]; 31.6% in assay [6]. The growth in assay [7] is 45.5%; in assay [8] it was 56.4%; in assay [9] it was -15.2% (active).
`CCSC(SCC)c1ccc(Cl)cc1`: the growth is 116% in [1]; 106% in assay [2]; 99.7% in assay [3]; 92.5% in assay [4]; 116% in [5]; 107% in assay [6]. Moreover, the growth in [7] is 82.9%; in [8], 93.4%; in [10], 108%; in [9], 110%.
Consider `CCCCNCCCCCNc1cc(OC)cc2cccnc12`, for which the growth was 106% in assay [1]; 106% in assay [2]; 97.6% in [3]; 63.1% in assay [4]; 100% in [5]; 100% in assay [6]. For the same compound, the growth in [7] is 114%; in assay [8] it was 87.9%; in [9], 100%.
In the case of `CC(=O)n1nc(C(=O)OC(C)(C)c2ccccc2)c2ccccc21`, the growth in assay [1] was 105%; in [2], 100%; in assay [3] it was 86.9%; in assay [4], 93.2%; in [5], 101%; in [6], 100%. Further, the growth is 84.5% in assay [7], 96.8% in assay [8], 83.1% in assay [10] and 96.9% in assay [9].
Take `CCN1C(=S)N(c2ccccc2)C2C1NN=c1s/c(=C3\C(=O)N(C(C)C)c4ccccc43)c(=O)n12` (stereo unspecified): the growth is 107% in assay [1]; 101% in assay [2]; 55.1% in assay [3]; 80.5% in assay [4]; 86.6% in assay [5]; 80% in assay [6]. Further, the growth is 76.2% in assay [7], 97.5% in [8], 93.1% in [10] and 91.1% in assay [9].
With `C/C(=N\O)c1ccc(Cl)cc1`, the growth in [1] was 120%; in [2], 103%; in assay [3] it was 99%; in assay [4], 91.4%; in [5], 107%; in assay [6], 105%. The growth in [7] is 96.9%; in [8] it was 111%; in assay [9] it was 86.3%.
With `Cn1cc(-c2csc(-c3c[nH]c4ccc(Br)cc34)n2)c2ccnc(Cl)c21`, the growth in assay [1] was 85.4%; in assay [2], 69.1%; in assay [3], 67.5%; in assay [4], 48.8%; in assay [5], 56.3%; in assay [6], 39.2%. The growth in assay [7] was 66.5%; in assay [8], 51.6%; in assay [10] it was 39.5%; in assay [9], 56.4%.
Turning to `Oc1c(Br)cc(Br)c2ccc(Cn3cc(-c4ccccc4C(F)(F)F)nn3)nc12`, the growth is 101% in assay [1]; 95.5% in assay [2]; 96.9% in assay [3]; 78.7% in assay [4]; 134% in [5]; 61.8% in assay [6]. Also, the figures for the growth in assay [7], in assay [8] and in assay [9] were 55%, 106% and 6.89% (active), respectively.
As to `COc1ccc(C(=O)C/C(=C\c2ccc(Cl)cc2)C(=O)NCc2ccccc2)cc1`, the growth in assay [1] was 79.6%; in [2], 95.6%; in [3], 91.3%; in assay [4] it was 76%; in [5] it was 72.7%; in [6] it was 92.7%. Further, the growth is 87.4% in [7], 88% in [8], 73.5% in assay [10] and 72.9% in [9].
On to `O=C(Nc1ccc(Oc2cccc(F)c2)c(Cl)c1)c1cccnc1`, for which the growth was 36.5% in [1]; 49.6% in [2]; 36.4% in assay [3]; 39.7% in assay [4]; 59.9% in assay [5]; 35.2% in assay [6]. For the same compound, the growth is 32.5% in assay [7], 4.16% (active) in [8] and 40.2% in assay [9].
